Test results reported in PubChem BioAssay (NCATS).
Where “and” joins values, the source holds several entries; their conditions need not be identical. Equal entries are not always repeated. Results filed as inconclusive are left out. Calls of active or inactive are those of the source. The call rests on the fitted dose curve; in most records, active means well fitted inhibition curve with a large enough effect; inconclusive means small, poorly fitted or top-dose-only effect; inactive means flat fitted curve, though single readings scatter.

Key:
Test in all cases: qHTS profiling for inhibitors of Plasmodium falciparum proliferation (AID 504749); further: nearly all actives have a fitted effect of over 60% in size
Details in all cases: P. falciparum in erythrocytes, SYBR Green DNA, 72 h; series mostly up to 28.7 µM
3D7 = tested on: 3D7
Method in brief: (§1)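 In a 72 h erythrocytic culture (37 C, humidified, 5% CO2) at 2.5% hematocrit and 0.3% starting parasitemia, compounds were tested; SYBR Green I in detergent lysis buffer stained parasite DNA overnight.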

7G8 = tested on: 7G8
Method in brief: as §1

AA1029 = tested on: AA1029
Method in brief: as §1

AS120 = tested on: AS120
Method in brief: as §1

ATS189 = tested on: ATS189
Method in brief: as §1

ATS95 = tested on: ATS95
Method in brief: as §1

C2A = tested on: C2A
Method in brief: as §1

CP185 = tested on: CP185
Method in brief: as §1

CP191 = tested on: CP191
Method in brief: as §1

CP192 = tested on: CP192
Method in brief: as §1

CP194 = tested on: CP194
Method in brief: as §1

CP201 = tested on: CP201
Method in brief: as §1

CP211 = tested on: CP211
Method in brief: as §1

CP215 = tested on: CP215
Method in brief: as §1

CP217 = tested on: CP217
Method in brief: as §1

CP237 = tested on: CP237
Method in brief: as §1

CP238 = tested on: CP238
Method in brief: as §1

CP247 = tested on: CP247
Method in brief: as §1

CP250 = tested on: CP250
Method in brief: as §1

CP203 = tested on: CP203
Method in brief: as §1

Measured: Potency
Potency means the concentration at half of the fitted maximal effect.

NC(=O)OCCCc1ccccc1
not listed: CP203
inactive: all other assays above

CN(C)C(=S)SSC(=S)N(C)C
active: 3D7 1.58 µM | 7G8 1.12 µM | AA1029 2.24 µM | AS120 3.55 µM | ATS189 4.47 µM | ATS95 3.16 µM | C2A 3.16 µM | CP185 2 µM | CP191 3.16 µM | CP192 3.79 µM | CP194 3.38 µM | CP201 4.26 µM | CP203 4.78 µM | CP211 2.69 µM | CP215 5.36 µM | CP217 3.98 µM | CP237 1.58 µM | CP238 3.55 µM | CP247 2.82 µM | CP250 3.16 µM

C[C@]12CC[C@H]3[C@@H](CC=C4C[C@@H](O)CC[C@@]43C)[C@@H]1CC[C@@H]2O
inactive: all assays above

C[N+]1(CCC(C(N)=O)(c2ccccc2)c2ccccc2)CCCCC1
inactive: all assays above

CC[n+]1c(-c2ccccc2)c2cc(N)ccc2c2ccc(N)cc21
active: 3D7 158 nM and 251 nM | 7G8 39.8 nM and 70.8 nM | AA1029 112 nM and 355 nM | AS120 100 nM and 282 nM | ATS189 141 nM and 708 nM | ATS95 126 nM and 355 nM | C2A 251 nM and 355 nM | CP185 158 nM and 316 nM | CP191 282 nM and 447 nM | CP192 190 nM and 426 nM | CP194 269 nM and 1.2 µM | CP201 379 nM and 1.35 µM | CP203 213 nM and 675 nM | CP211 213 nM and 601 nM | CP215 239 nM and 953 nM | CP217 355 nM and 631 nM | CP237 158 nM and 398 nM | CP238 112 nM and 355 nM | CP247 282 nM and 631 nM | CP250 178 nM and 355 nM

CN1C(=O)CN=C(c2ccccc2)c2cc([N+](=O)[O-])ccc21
not listed: CP215
inactive: all other assays above

CCN(Cc1ccc(Cl)nc1)/C(=C/[N+](=O)[O-])NC
inactive: all assays above

CCNc1nc(Cl)nc(NCC)n1
inactive: all assays above

Clc1ccc(CO/N=C(\Cn2ccnc2)c2ccc(Cl)cc2Cl)c(Cl)c1
active: 3D7 2.82 µM | 7G8 1.12 µM | AA1029 5.01 µM | AS120 2.24 µM | ATS189 3.98 µM | ATS95 6.31 µM | C2A 10 µM | CP185 10 µM | CP191 3.98 µM | CP192 16.9 µM | CP194 10.7 µM | CP203 5.36 µM | CP215 6.75 µM | CP217 3.98 µM | CP237 3.98 µM | CP238 5.01 µM | CP247 4.47 µM | CP250 7.08 µM

CCCCCCCCC(=O)NCc1ccc(O)c(OC)c1
inactive: all assays above

c1cc2c(c(N3CCNCC3)c1)OCCO2
inactive: all assays above

C[C@H]1C(=O)O[C@@H]2CCN3CC=C(COC(=O)[C@](C)(O)[C@]1(C)O)[C@H]23
inactive: all assays above

CNC(=O)NC(O)C(Cl)(Cl)Cl (stereo not given)
inactive: all assays above

CCN(CC)C(C)C(=O)c1ccccc1 (stereo not given)
inactive: all assays above

CC(C)NCC(O)c1ccc(N)c(C#N)c1 (stereo not given)
inactive: all assays above

C[N+](C)(C)CCOC(=O)C(O)(c1ccccc1)c1ccccc1
inactive: all assays above

NCc1cccnc1
inactive: all assays above

CCOC(=O)NC(O)C(Cl)(Cl)Cl (stereo not given)
inactive: all assays above

O=c1n(Cl)c(=O)n(Cl)c(=O)n1Cl
inactive: all assays above

Cc1ccc(N=CN(C)C=Nc2ccc(C)cc2C)c(C)c1
inactive: all assays above

c1ccc2nc(N3CCNCC3)ccc2c1
inactive: all assays above

CCS(=O)(=O)C(C)(C)S(=O)(=O)CC
not listed: CP211
inactive: all other assays above

COP(=S)(OC)Oc1ccc(Sc2ccc(OP(=S)(OC)OC)cc2)cc1
inactive: all assays above

CC(C)C(Br)C(=O)NC(N)=O (stereo not given)
inactive: all assays above
